Test results as given in PubChem BioAssay.
Active and inactive are the calls of the source.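 How the source made its calls: active means mean duplicate potentiation above the buffer control mean plus 5 SD of buffer wells; inactive means the rest.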

Biological target: Potassium voltage-gated channel subfamily KQT member 2 (Rattus norvegicus) (UniProt O88943)
Assay: rat KCNQ2 channel potentiation, selectivity assay for KCNQ1 potentiator project, KCNQ2-CHO-K1 cells (AID 493009);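 further: assay conditions were tuned for KCNQ1 rather than KCNQ2 modulators; signal is max minus min fluorescence divided by baseline after thallium stimulus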
Conditions: FluxOR thallium flux fluorescence, at 10 µM; active compounds read high, scaled: buffer 0, activator control 100

Sequence of Potassium voltage-gated channel subfamily KQT member 2 (Rattus norvegicus) (O88943 whole entry, looked up): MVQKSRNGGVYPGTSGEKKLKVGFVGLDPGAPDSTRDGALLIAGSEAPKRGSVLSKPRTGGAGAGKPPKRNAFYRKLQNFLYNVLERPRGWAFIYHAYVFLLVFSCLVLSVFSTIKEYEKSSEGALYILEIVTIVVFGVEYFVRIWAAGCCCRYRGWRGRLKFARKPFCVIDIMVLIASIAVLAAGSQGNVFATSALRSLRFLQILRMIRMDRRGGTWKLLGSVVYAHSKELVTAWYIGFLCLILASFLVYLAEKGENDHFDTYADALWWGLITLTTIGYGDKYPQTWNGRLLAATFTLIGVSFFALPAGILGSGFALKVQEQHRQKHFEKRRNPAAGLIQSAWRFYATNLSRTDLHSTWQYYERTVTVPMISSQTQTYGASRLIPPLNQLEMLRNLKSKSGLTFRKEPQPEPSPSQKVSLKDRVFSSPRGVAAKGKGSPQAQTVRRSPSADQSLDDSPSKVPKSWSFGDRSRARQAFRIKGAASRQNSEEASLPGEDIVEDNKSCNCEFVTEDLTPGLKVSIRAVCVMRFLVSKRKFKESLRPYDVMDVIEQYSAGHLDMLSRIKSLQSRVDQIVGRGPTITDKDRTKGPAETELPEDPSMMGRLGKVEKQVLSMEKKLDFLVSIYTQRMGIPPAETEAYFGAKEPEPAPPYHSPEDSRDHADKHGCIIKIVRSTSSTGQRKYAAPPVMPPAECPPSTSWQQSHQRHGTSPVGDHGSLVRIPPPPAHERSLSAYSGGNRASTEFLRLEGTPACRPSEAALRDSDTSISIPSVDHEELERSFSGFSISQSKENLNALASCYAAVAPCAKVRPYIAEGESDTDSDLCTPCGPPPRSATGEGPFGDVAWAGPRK

Row | Compound | potentiation | outcome
1 | Cc1ccc(-c2csc(=S)[nH]2)cc1 | 643% (active) | 
2 | Fc1ccccc1C(c1nnnn1C1CCCC1)N1CCN(Cc2ccccc2)CC1 (centres undefined) |  | inactive
3 | CCC1(c2ccccc2)NC(=O)N(CC(=O)Nc2ccccc2C(=O)N2CCCCC2)C1=O (centres undefined) |  | inactive
4 | Cc1sc2ncnc(SCC(=O)c3ccc(O)cc3O)c2c1C | 176% (active) | 
5 | Oc1ccc(N=Nc2ccc3c(c2)OCCO3)c2ncccc12 | 352% (active) | 
6 | CCC(/C=N/NC(=O)C1COc2ccccc2O1)CC (centres undefined) |  | inactive
7 | COc1cccc(C2=NOC(C(=O)NCc3ccccc3)C2)c1 (centres undefined) |  | inactive
8 | COc1ccccc1CNC(=O)c1oc2ccc(S(=O)(=O)N3CCOCC3)cc2c1C |  | inactive
9 | O=C(O)CSc1cc(NS(=O)(=O)c2ccc(Br)cc2)c2ccccc2c1O |  | inactive
10 | Cc1ccc(-c2ccc(C3C(C#N)=C(N)Oc4n[nH]c(C)c43)o2)cc1 (centres undefined) |  | inactive
11 | Cc1cc(Cl)ccc1OCc1n[nH]c(=S)n1C1CCCCC1 | 212% (active) | 
12 | C(=N\NC(=Nc1ccccc1)c1ccccn1)/c1ccccn1 |  | inactive
13 | COc1cnc(-c2ccccn2)nc1Oc1ccccc1Cl |  | inactive
14 | Cc1cc(NC(=O)CSc2cn(CCNC(=O)c3ccc(F)cc3)c3ccccc23)no1 |  | inactive
15 | Cc1cccc(C(=O)NC(=S)N(C)C2CCCCC2)c1 | 326% (active) | 
16 | CN(C)C(=S)NC(=O)c1cccc(Cl)c1 | 142% (active) | 
17 | CCCc1c(C)[nH]c2ccc(NC(C)=O)cc2c1=O |  | inactive
18 | Cc1cc2n(n1)SC(Nc1ccc(F)c(Cl)c1)N2 (centres undefined) |  | inactive
19 | C=C[C@@]1(C)CC(=O)[C@]2(O)[C@@]3(C)[C@@H](O)CCC(C)(C)[C@@H]3[C@H](OC(C)=O)[C@H](O)[C@@]2(C)O1 |  | inactive
